The record followed here is the supplement of paper PMC12532568.

Where a name gives a salt, the structure may show the parent alone.

The test system of the test is Danio rerio larvae Tg(actc1b:ZsGreen-LC3), 3 dpf. In words: LC3 puncta relative area vs vehicle, without NH4Cl (log2 fold change); higher = more autophagosomes. Conditions: 10 µM; treatment time 16 h; NH4Cl: none. The protocol:
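Transgenic Tg(actc1b:ZsGreen-map1lc3) zebrafish larvae (2 dpf) were treated for 16 h with Tocris library compounds at 10 µM (n = 12 larvae per compound). Skeletal-muscle LC3 puncta area relative to body area was measured by high-content confocal imaging before and after 4 h of 100 mM NH4Cl (autophagic flux), normalised to vehicle (DMSO), and reported as log2 fold change.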
Turning to `NS(=O)(=O)c1cccc2c1c([N+](=O)[O-])cc1nc(O)c(O)nc12`, the “LC3 puncta (log2)” value was determined as 0.286. Regarding `O=C1CC2(CCCC2)CC(=O)N1CCCCNCC1COc2ccccc2O1` (stereo not given), the “LC3 puncta (log2)” value was -0.00847. To `c1ccc(CN(CC2=NCCN2)c2ccccc2)cc1` [Antazoline hydrochloride] belongs 0.664. To `c1ccc2oc(C3=NCCN3)cc2c1` [2-BFI hydrochloride] belongs 0.0586; to `CN(C)CCCCSC(=N)N`, 0.222; to `C1COC(NC(C2CC2)C2CC2)=N1` [Rilmenidine hemifumarate], 0.278. The result for `N[C@@H](C(=O)O)c1ccc(O)c(C(=O)O)c1` [(R)-3-Carboxy-4-hydroxyphenylglycine] reads 0.211; that for `OCCN(CCO)c1nc(N2CCCCC2)c2nc(N(CCO)CCO)nc(N3CCCCC3)c2n1` [Dipyridamole], -0.714. With `CCC(C)N(C)C(=O)c1cc2ccccc2c(-c2ccccc2Cl)n1` (stereo not given), the “LC3 puncta (log2)” value was -0.0562. The result for `CC(CCCCC(=O)Nc1ccc(C(F)(F)F)cc1)NCCc1cnc[nH]1` (stereo not given) [HTMT dimaleate] reads 0.258; that for `CC1(C(=O)O)NCCc2cc(O)c(O)cc21` (stereo not given) [Salsolinol-1-carboxylic acid], 0.463; that for `NC(=O)Nc1sc(-c2ccc(F)cc2)cc1C(N)=O`, 0.302. To `CNCCCCOc1ccccc1Cc1ccccc1` [Bifemelane] belongs 0.531. To `CSc1ccc2c(c1)C(N1CCN(C)CC1)Cc1ccccc1S2` (stereo not given) [Methiothepin maleate] belongs -0.425; to `C=C1C(=O)O[C@H]2[C@H]1CC/C(C)=C/CC[C@@]1(C)O[C@@H]21` [Parthenolide], 0.0168; to `CC(=O)N1CCN(C)CC1` [1-Acetyl-4-methylpiperazine hydrochloride], 0.18. Take `COc1ccccc1N1CCN(CC(O)COc2cccc3ccccc23)CC1` (stereo not given) [Naftopidil dihydrochloride]: the “LC3 puncta (log2)” value is -0.0568.

For `CCOC(=O)C1=C(C)NC(C)=C(C(=O)OC)C1c1cccc([N+](=O)[O-])c1` (stereo not given) [Nitrendipine], the “LC3 puncta (log2)” value came out at 0.107. To `CCCCCCN(CCCCCC)C(=O)Cc1c(-c2ccc(Cl)cc2)[nH]c2ccc(Cl)cc12` belongs 0.364; to `O=C(O)CC/C=C\C[C@H]1CO[C@@H](c2ccccc2Cl)O[C@H]1c1ccccc1O`, -0.249.

Regarding `CC(CCc1ccc(O)cc1)NCCc1ccc(O)c(O)c1` (stereo not given) [Dobutamine hydrochloride], the “LC3 puncta (log2)” value was -0.094. As for `CN(C)CCCSC(=N)N` [Dimaprit dihydrochloride], the “LC3 puncta (log2)” value was 0.203. To `COCCOC(=O)C1=C(C)NC(C)=C(C(=O)OC(C)C)C1c1cccc([N+](=O)[O-])c1` (stereo not given) [Nimodipine] belongs 0.31. To `Nc1cc(N2CCCCC2)nc(N)[n+]1[O-]` [Minoxidil] belongs 0.233; to `Cc1ccc2c(c1)c1c3n2CCNC3CCC1` (stereo not given) [Pirlindole mesylate], 0.028; to `Nc1nc2ccc(OC(F)(F)F)cc2s1` [Riluzole], 0.289. The result for `CC(=O)N[C@@H](Cc1c[nH]c2ccccc12)C(=O)OCc1cc(C(F)(F)F)cc(C(F)(F)F)c1` reads 0.214; that for `CC(C)Oc1ccc2c(=O)c3cc(C(=O)O)ccc3oc2c1`, 0.473; that for `Brc1c(NC2=NCCN2)ccc2nccnc12`, 0.438.

For `CCN(CC)CCOc1ccc(Cc2ccccc2)cc1` [DPPE fumarate], the “LC3 puncta (log2)” value turned out to be 0.714.

As for `NS(=O)(=O)c1cc2c(cc1Cl)NC(C1CC3C=CC1C3)NS2(=O)=O` (stereo not given) [Cyclothiazide], the “LC3 puncta (log2)” value is -0.147. For the compound `c1ccc2nc(C3=NCCN3)cnc2c1` [BU 239 hydrochloride], the “LC3 puncta (log2)” value was -0.208.

With `O=C(NCCN1CCCCC1)c1ccc(I)cc1` [N-[2-(Piperidinylamino)ethyl]-4-iodobenzamide], the “LC3 puncta (log2)” value stood at 0.492. Regarding `COC(=O)/C=C/c1cc(O)ccc1O` [Methyl 2,5-dihydroxycinnamate], the “LC3 puncta (log2)” value amounted to 0.0626. To `c1ccc(CN2CCC3(CCc4ccccc43)CC2)cc1` [L-693,403 maleate] belongs -0.0234; to `CCc1nc(N)nc(N)c1-c1ccc(Cl)cc1` [Pyrimethamine], 0.169; to `CC(N)(Cc1ccc(O)c(O)c1)C(=O)O` (stereo not given), 0.269.

Take `O=C(O)C=C1CCCc2ccccc2C1O` (stereo not given): the “LC3 puncta (log2)” value was determined as 0.299.

For `N[C@H](C(=O)O)c1ccc(O)c(C(=O)O)c1` [(S)-3-Carboxy-4-hydroxyphenylglycine], the “LC3 puncta (log2)” value amounted to 0.267. In the case of `NC(=O)c1cccc(N)c1` [3-Aminobenzamide], the “LC3 puncta (log2)” value was 0.336.
